Test results from PubChem BioAssay (Tox21).
Several values for one entry are separate records, joined by “and”; a condition that tells them apart may be missing. Equal values may be shown once. Records with an inconclusive call do not appear. Activity calls are given as the source filed them. Unless noted, calls follow the shape of the dose curve; as a rule, active = well fitted curve in the direction sought with a large enough effect in the repeat runs; inconclusive = weak or mixed curves; inactive = no such curve, though single readings can be large; an effect the other way counts as inactive or inconclusive.

How the values were obtained:
[1] = qHTS assay to test for compound auto fluorescence at 535 nm (green) in HEK293 cells (AID 720680)
[2] = qHTS assay to test for compound auto fluorescence at 460 nm (blue) in HEK293 cell free culture (AID 720681)
Summary of the method: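 Compounds were added to cell-free DMEM with 10% FBS and fluorescence read directly. The blue channel used 405 nm excitation and 460 nm emission, with triamterene as the reference fluorophore.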

[3] = qHTS assay to test for compound auto fluorescence at 535 nm (green) in HEK293 cell free culture (AID 720682)
Summary of the method: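 Compounds were pin-transferred into cell-free DMEM with 10% FBS, and green fluorescence was read at excitation 485 nm and emission 535 nm. Intensities were expressed as fluorescein-equivalent values.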

[4] = qHTS assay to test for compound auto fluorescence at 590 nm (red) in HEK293 cell free culture (AID 720683)
Summary of the method: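 Cell-free wells of DMEM with 10% FBS received compound, and intrinsic fluorescence was read at excitation/emission 540/590 nm. Values expressed as equivalence to Rose Bengal sodium.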

[5] = qHTS assay to test for compound auto fluorescence at 590 nm (red) in HepG2 cell free culture (AID 720684)
Summary of the method: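 Compounds are added to culture medium (MEM, 10% FBS) lacking cells, then fluorescence is read at excitation 540 nm, emission 590 nm, with Rose Bengal sodium as the equivalency standard.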

[6] = qHTS assay to test for compound auto fluorescence at 460 nm (blue) in HepG2 cell free culture (AID 720685)
Summary of the method: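 Compound (23 nL) or DMSO pinned into cell-free MEM with 10% FBS; blue fluorescence read at 405/460 nm excitation/emission, expressed as auto-fluorescence equivalency to triamterene.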

[7] = qHTS assay to test for compound auto fluorescence at 535 nm (green) in HepG2 cell free culture (AID 720686)
[8] = qHTS assay to test for compound auto fluorescence at 460 nm (blue) in HepG2 cells (AID 720687)
Summary of the method: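 HepG2 cells in MEM with 10% FBS, attached overnight at 37 C, were exposed to compound or DMSO for 1 hr at 37 C, 5% CO2. Blue fluorescence was read at 405/460 nm, with triamterene as reference fluorophore.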

[9] = target: Glucocorticoid receptor (Homo sapiens) (UniProt P04150); experiment: qHTS assay to identify small molecule agonists of the glucocorticoid receptor (GR) signaling pathway (AID 720691; active = well fitted activation curve with a large enough effect in the signal ratio in the repeat runs, not every such curve was filed as active; the % refers to the signal ratio)
Chain of Glucocorticoid receptor (Homo sapiens) (P04150 whole entry, looked up): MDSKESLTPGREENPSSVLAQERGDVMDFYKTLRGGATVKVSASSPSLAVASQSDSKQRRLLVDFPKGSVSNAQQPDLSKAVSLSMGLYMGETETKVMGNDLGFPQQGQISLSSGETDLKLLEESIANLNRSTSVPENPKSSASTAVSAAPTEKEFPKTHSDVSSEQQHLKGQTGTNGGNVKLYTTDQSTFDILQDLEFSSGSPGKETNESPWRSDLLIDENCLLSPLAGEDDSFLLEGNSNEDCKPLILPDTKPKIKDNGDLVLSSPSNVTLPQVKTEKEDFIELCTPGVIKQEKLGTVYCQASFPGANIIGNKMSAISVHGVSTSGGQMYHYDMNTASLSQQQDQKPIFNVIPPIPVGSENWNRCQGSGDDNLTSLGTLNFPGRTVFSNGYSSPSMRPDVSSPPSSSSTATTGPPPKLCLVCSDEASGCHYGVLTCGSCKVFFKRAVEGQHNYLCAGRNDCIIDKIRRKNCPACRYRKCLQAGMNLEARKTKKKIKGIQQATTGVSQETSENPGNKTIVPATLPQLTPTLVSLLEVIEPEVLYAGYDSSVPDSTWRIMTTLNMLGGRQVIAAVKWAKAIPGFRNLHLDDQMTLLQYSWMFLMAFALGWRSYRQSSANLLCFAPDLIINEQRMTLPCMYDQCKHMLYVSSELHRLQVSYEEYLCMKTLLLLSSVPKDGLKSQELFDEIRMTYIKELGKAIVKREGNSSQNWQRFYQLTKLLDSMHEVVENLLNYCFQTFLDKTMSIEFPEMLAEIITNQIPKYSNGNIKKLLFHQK
Summary of the method: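 GR-bla HeLa cells carrying a GRE-driven beta-lactamase reporter, exposed to compounds for 18 h at 37 C. Reporter activation read as fluorescence after 2 h with LiveBLAzer B/G FRET substrate at room temperature.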

[10] = target: Glucocorticoid receptor (Homo sapiens) (UniProt P04150); experiment: qHTS assay to identify small molecule antagonists of the glucocorticoid receptor (GR) signaling pathway (AID 720692; active = well fitted inhibition curve with a large enough effect in the signal ratio in the repeat runs, not every such curve was filed as active; the % refers to the signal ratio)
Summary of the method: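 GR-bla HeLa cells carrying a GRE-driven beta-lactamase reporter received compound after 4 h plating, then dexamethasone (5 nM final). After 18 h at 37C, the FRET substrate was loaded for 2 h at room temperature and fluorescence read.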

[11] = qHTS assay for identifying genotoxic compounds that show differential cytotoxicity against isogenic chicken DT40 cell lines with known DNA damage response pathways - wild type cell line (AID 743012); also: nearly all actives have a fitted effect of over 60% in size; also: potency is read from the fitted curve at half-maximal effect
Summary of the method: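 Wild-type DT40 cells (300/well) exposed to compounds for 40 hours at 37 C/5% CO2. Viability read by CellTiter-Glo luminescence after 30 min at room temperature.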

[12] = qHTS assay for identifying genotoxic compounds that show differential cytotoxicity against isogenic chicken DT40 cell lines with known DNA damage response pathways - Rev3 mutant cell line (AID 743014); also: nearly all actives have a fitted effect of over 55% in size; also: potency is read from the fitted curve at half-maximal effect
[13] = qHTS assay to identify small molecule antagonists of the androgen receptor (AR) signaling pathway - cell viability counter screen (AID 743033; also: nearly all actives have a fitted effect of over 45% in size; also: potency is read from the fitted curve at half-maximal effect)
[14] = qHTS assay to identify small molecule antagonists of the glucocorticoid receptor (GR) signaling pathway - cell viability counter screen (AID 720693); also: nearly all actives have a fitted effect of over 55% in size
[15] = qHTS assay to identify small molecule antagonists of the androgen receptor (AR) signaling pathway using the MDA cell line - cell viability counter screen (AID 743041; also: nearly all actives have a fitted effect of over 45% in size; also: potency is read from the fitted curve at half-maximal effect)
Summary of the method: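 Same-well cytotoxicity was assessed by CellTiter-Fluor in MDA-kb2 AR-luc cells after 16 h of compound treatment under R1881 agonism.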

[16] = qHTS assay for identifying genotoxic compounds that show differential cytotoxicity against isogenic chicken DT40 cell lines with known DNA damage response pathways - Rad54/Ku70 mutant cell line (AID 743015); also: nearly all actives have a fitted effect of over 60% in size; also: potency is read from the fitted curve at half-maximal effect
[17] = target: Androgen receptor (Homo sapiens) (UniProt P10275); experiment: qHTS assay to identify small molecule antagonists of the androgen receptor (AR) signaling pathway (AID 743035; active = well fitted inhibition curve with a large enough effect in the signal ratio in the repeat runs, not every such curve was filed as active; the % refers to the signal ratio; also: potency is read from the fitted curve at half-maximal effect)
Chain of Androgen receptor (Homo sapiens) (P10275 whole entry, looked up): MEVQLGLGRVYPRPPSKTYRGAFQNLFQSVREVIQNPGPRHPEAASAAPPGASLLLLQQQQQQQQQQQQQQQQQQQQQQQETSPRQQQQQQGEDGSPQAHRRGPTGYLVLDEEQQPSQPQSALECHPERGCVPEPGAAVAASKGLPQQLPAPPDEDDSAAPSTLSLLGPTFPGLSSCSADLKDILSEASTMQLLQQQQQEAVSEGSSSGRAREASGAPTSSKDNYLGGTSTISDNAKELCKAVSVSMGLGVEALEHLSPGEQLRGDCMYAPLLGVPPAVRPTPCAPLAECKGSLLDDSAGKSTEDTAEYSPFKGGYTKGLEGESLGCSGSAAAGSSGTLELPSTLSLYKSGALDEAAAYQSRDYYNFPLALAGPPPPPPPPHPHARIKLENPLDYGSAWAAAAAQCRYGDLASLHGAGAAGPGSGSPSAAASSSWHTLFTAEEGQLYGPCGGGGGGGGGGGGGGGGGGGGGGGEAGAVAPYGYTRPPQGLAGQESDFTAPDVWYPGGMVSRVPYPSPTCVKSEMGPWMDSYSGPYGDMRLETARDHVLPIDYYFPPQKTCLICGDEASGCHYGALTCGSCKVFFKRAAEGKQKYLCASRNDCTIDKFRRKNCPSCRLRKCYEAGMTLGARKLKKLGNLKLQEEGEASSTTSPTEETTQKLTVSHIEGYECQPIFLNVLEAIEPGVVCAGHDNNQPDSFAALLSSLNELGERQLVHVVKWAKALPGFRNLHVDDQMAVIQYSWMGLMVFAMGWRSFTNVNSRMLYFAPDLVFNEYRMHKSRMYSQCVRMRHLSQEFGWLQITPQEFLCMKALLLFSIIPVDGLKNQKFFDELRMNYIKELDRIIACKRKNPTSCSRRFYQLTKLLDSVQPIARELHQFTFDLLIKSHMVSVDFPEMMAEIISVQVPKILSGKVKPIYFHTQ
Summary of the method: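 HEK293 cells stably carrying UAS-beta-lactamase reporter, 2,000/well, given compounds plus R1881 agonist and incubated 16 h at 37C. LiveBLAzer B/G FRET substrate then added for 2 h at room temperature before fluorescence reading.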

[18] = target: Androgen receptor (Homo sapiens) (UniProt P10275); experiment: qHTS assay to identify small molecule agonists of the androgen receptor (AR) signaling pathway (AID 743036; active = well fitted activation curve with a large enough effect in the signal ratio in the repeat runs, with a control signal flat, not every such curve was filed as active; the % refers to the signal ratio; also: potency is read from the fitted curve at half-maximal effect)
Summary of the method: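 Activation was read as beta-lactamase FRET signal from LiveBLAzer B/G substrate, added for 2 h at room temperature. Before that, GeneBLAzer AR-UAS-bla GripTite (HEK293) cells had 16 h compound exposure at 37C.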

[19] = target: Androgen receptor (Homo sapiens) (UniProt P10275); experiment: qHTS assay to identify small molecule agonists of the androgen receptor (AR) signaling pathway using the MDA cell line (AID 743040; also: nearly all actives have a fitted effect of over 20% in size); details: MDA-kb2 AR-luc cells, MMTV luciferase, 16 h; activity change: at 70.3 µM (top of the series), stronger effect = higher value
Summary of the method: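 Human breast carcinoma MDA-kb2 reporter cells (MMTV-luc, AR/GR elements) were treated for 16 h at 37C in 0% CO2 following a 5 h settling period. Signal was quantified by ONE-Glo luminescence.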

[20] = target: Androgen receptor (Homo sapiens) (UniProt P10275); experiment: qHTS assay to identify small molecule antagonists of the androgen receptor (AR) signaling pathway using the MDA cell line (AID 743042; also: nearly all actives have a fitted effect of over 55% in size)
Summary of the method: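 MDA-kb2 breast carcinoma cells carrying MMTV-luciferase (AR/GR responsive) were co-treated with compounds and the agonist R1881 for 16 h at 37C. Inhibition read as ONE-Glo luminescence; CellTiter-Fluor fluorescence measured in parallel for cytotoxicity.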

Measured: Potency

C=C(C)C(=O)OCCCCOC(=O)C(=C)C
inactive: [1] | [2] | [3] | [4] | [5] | [6] | [7] | [8] | [9] | [10] | [11] | [12] | [13]

CCOP(=O)(SC(C)CC)N1CCSC1=O (centres undefined)
inactive: [1] | [2] | [3] | [4] | [5] | [6] | [7] | [8] | [14] | [11] | [12] | [13] | [15]

COC1CC(=C(c2cccs2)c2cccs2)C[N+](C)(C)C1 (centres undefined)
active: [11] 23.7 µM | [16] 29.8 µM
inactive: [1] | [2] | [3] | [4] | [5] | [6] | [7] | [8] | [9] | [10] | [13] | [15]

CCC1(C2=NCCN2)Cc2ccccc2O1 (centres undefined)
inactive: [1] | [2] | [3] | [4] | [5] | [6] | [7] | [8] | [14] | [13] | [19] | [15] | [20]
active: [11] 5.31 µM | [12] 5.31 µM | [17] 19 µM | [18] 23.9 µM

CC(C)(C)c1ccc(CCOc2ncnc3ccccc23)cc1
inactive: [1] | [2] | [3] | [4] | [5] | [6] | [7] | [8] | [11] | [12] | [13] | [15]

FC(Cl)(Cl)C(F)(Cl)Cl
inactive: [1] | [2] | [3] | [4] | [5] | [6] | [7] | [8] | [14] | [11] | [12] | [13] | [15]

CCSCc1ccccc1OC(=O)NC
inactive: [1] | [2] | [3] | [4] | [5] | [6] | [7] | [8] | [9] | [14] | [16] | [13] | [15]

O=C(O)CCCOc1ccc(Cl)cc1Cl
inactive: [1] | [2] | [3] | [4] | [5] | [6] | [7] | [8] | [14] | [13] | [19] | [15] | [20]

Cc1nc2ccccc2c(=O)n1-c1ccccc1Cl
inactive: [1] | [2] | [3] | [4] | [5] | [6] | [7] | [8] | [9] | [10] | [13] | [15]
active: [11] 42.4 µM | [12] 59.8 µM

CCCCNC(=O)OCC#CI
active: [11] 3.05 µM and 611 nM | [12] 1.36 µM and 1.22 µM | [13] 12.2 µM and 19.5 µM | [15] 60.8 µM
inactive: [1] | [2] | [3] | [4] | [5] | [6] | [7] | [8]
